# Source: the supplement of paper PMC8291772
# ± gives the standard error. Whole data set: some 1,300 sequences, median “fluorescence a.u.” near 38, cut for the highest 2% near 280. This is one part of a sample in which the highest values are shown more often than they occur.
# Target: terminal deoxynucleotidyl transferase (calf thymus) (UniProt P06526)
# Assay: TdT poly-dT extension signal (Cy3 hybridisation fluorescence, uncapped minus capped) (fluorescence a.u.); higher = more efficient initiation of TdT extension
# Conditions: initiator chemistry: L-DNA (mirror-image), free 5'-OH (3'-tethered via HEG linker)
# Method: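 All mono- to pentamer D-DNA or L-DNA initiators were made by forward (3'->5') photolithographic in situ synthesis on glass on a hexaethylene glycol linker, leaving a free 5'-OH. Each was made in uncapped and DMTr-dT-capped versions, about 11 replicates each. Arrays were extended with calf thymus TdT (0.2 U/uL), 100 uM dTTP and 0.25 mM CoCl2 for 120 min at 37 C, hybridised with an rA18-Cy3 probe and scanned at 532 nm. The value is the mean uncapped minus the mean capped signal. IDs read 5'->3'. L-DNA is mirror-image; D-DNA 5'-OH initiators were below LOD (no extension).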
# Sequence of terminal deoxynucleotidyl transferase (calf thymus) (P06526 whole entry): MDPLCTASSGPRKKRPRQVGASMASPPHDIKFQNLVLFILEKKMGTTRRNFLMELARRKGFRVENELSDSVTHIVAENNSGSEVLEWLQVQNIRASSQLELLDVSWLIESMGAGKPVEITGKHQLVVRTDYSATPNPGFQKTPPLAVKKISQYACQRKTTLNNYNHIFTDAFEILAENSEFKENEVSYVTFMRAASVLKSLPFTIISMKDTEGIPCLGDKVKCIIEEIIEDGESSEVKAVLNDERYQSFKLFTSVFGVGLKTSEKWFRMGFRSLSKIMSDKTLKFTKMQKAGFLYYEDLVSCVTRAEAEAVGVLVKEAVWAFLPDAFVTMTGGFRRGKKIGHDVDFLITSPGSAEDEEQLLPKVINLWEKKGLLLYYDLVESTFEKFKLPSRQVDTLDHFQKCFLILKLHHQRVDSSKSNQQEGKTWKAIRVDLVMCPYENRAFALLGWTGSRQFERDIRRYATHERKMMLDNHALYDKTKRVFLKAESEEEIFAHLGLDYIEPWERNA
row,Sequence,TdT poly-dT extension signal
1,TTTTT,282 ± 18
2,TTAGG,444 ± 29
3,TTCC,293 ± 17
4,GACGC,93 ± 9.5
5,CTAGA,170 ± 11
6,CGGTC,31.7 ± 5.1
7,CTTTG,141 ± 13
8,AATTG,77.2 ± 7
9,TTCTT,311 ± 24
10,TTAGC,308 ± 15
11,AACGG,77.3 ± 5.7
12,GTACG,158 ± 12
13,TTTT,223 ± 25
14,CTCCT,111 ± 9.1
15,TTCAT,372 ± 18
16,TTGGG,335 ± 18
17,ATACA,204 ± 18
18,CTTAC,153 ± 14
19,CACCG,74.4 ± 8.1
20,GACGG,117 ± 18
21,AAAAG,101 ± 8.9
22,TTAT,340 ± 30
23,GTCGG,178 ± 14
24,TTCT,243 ± 31

row,Sequence,TdT poly-dT extension signal
1,GTCAG,161 ± 18
2,CTATA,170 ± 13
3,GTTAA,194 ± 15
4,TTTAC,344 ± 22
5,CCTAA,98.7 ± 6
6,AAAGC,67 ± 7.7
7,GAGGT,55.2 ± 5.3
8,TTAC,275 ± 24
9,TCCCC,175 ± 17
10,CGCGA,66.2 ± 6
11,GTGAT,121 ± 12
12,GACCT,77.6 ± 11
13,AATG,74.3 ± 5.6
14,GTAAC,191 ± 15
15,CCAC,93 ± 7.6
16,TTAAA,563 ± 39
17,GTCCG,147 ± 12
18,TTCAC,371 ± 39
19,ATAAG,229 ± 14
20,TGCGA,157 ± 7.9
21,GTTGG,144 ± 11
22,TGTCA,114 ± 7.2
23,TCTGA,172 ± 12
24,CTAAG,215 ± 13

row,Sequence,TdT poly-dT extension signal
1,TTCCC,358 ± 31
2,CTTGC,107 ± 7.2
3,TTATA,384 ± 22
4,TTCCT,286 ± 28
5,TCTCC,117 ± 8.4
6,ATCTG,143 ± 16
7,CTCGC,146 ± 15
8,GCTGA,75.3 ± 5.4
9,GTACC,143 ± 13
10,TCTC,128 ± 17
11,GTTTT,125 ± 8.3
12,TTTA,271 ± 29
13,GTAGT,130 ± 11
14,CTCGT,115 ± 9
15,GTAG,159 ± 11
16,GACTG,85.6 ± 6.6
17,TTATG,340 ± 26
18,ATCGA,206 ± 17
19,TTGAG,317 ± 33
20,TTCG,284 ± 31
21,TTTCA,281 ± 27
22,ATAGG,198 ± 12
23,GTATT,158 ± 10
24,CAGAG,71.3 ± 6.3

row,Sequence,TdT poly-dT extension signal
1,TTAGA,396 ± 35
2,ATGCC,109 ± 15
3,GTCTT,128 ± 8
4,ACCA,87.8 ± 9.2
5,ACCCA,77.1 ± 11
6,CCGGA,78.7 ± 10
7,GTGTT,100 ± 8.2
8,TACA,178 ± 8
9,ACGAA,76.9 ± 4.9
10,GTAA,143 ± 13
11,TTTCC,270 ± 21
12,ATGAA,175 ± 12
13,TTACT,396 ± 14
14,CCACT,90 ± 7.8
15,CTAAT,206 ± 15
16,GTGAG,160 ± 13
17,ACTCA,79.4 ± 8.6
18,TCTCA,199 ± 18
19,GCCGC,93.5 ± 6.3
20,TTGA,270 ± 19
21,TTCGG,347 ± 20
22,TTAAG,495 ± 38
23,TTGG,274 ± 21
24,AGTGA,57.2 ± 5.7

row,Sequence,TdT poly-dT extension signal
1,TTTCG,286 ± 22
2,TTCAG,356 ± 32
3,ACCAT,97.4 ± 8.9
4,TTCCG,388 ± 25
5,CCTGG,79.5 ± 7.8
6,ATAAA,276 ± 19
7,TTACA,344 ± 20
8,GGGCG,83.8 ± 6.6
9,CTCAA,147 ± 10
10,GTCA,95.9 ± 6.2
11,GTACA,152 ± 8.5
12,CTAGG,182 ± 8.8
13,ATATT,201 ± 13
14,GTTTA,123 ± 9.7
15,CTACT,152 ± 15
16,TACGA,194 ± 14
17,TTCGA,367 ± 21
18,TTACC,393 ± 30
19,CTCG,124 ± 17
20,ATGGC,127 ± 8.4
21,TTTC,280 ± 19
22,GGAAG,82.2 ± 8.3
23,TTAA,347 ± 25
24,ATACG,188 ± 13

row,Sequence,TdT poly-dT extension signal
1,GTCTG,128 ± 7.3
2,TTCAA,388 ± 29
3,TTTGG,350 ± 26
4,ACGCG,70.6 ± 6.6
5,TATCA,160 ± 12
6,CGTTT,51.4 ± 5
7,TTTGA,320 ± 26
8,ACAAC,92.6 ± 6.6
9,GTGAC,144 ± 9
10,TACTG,153 ± 14
11,CTCAG,173 ± 11
12,GTACT,137 ± 10
13,TTTG,264 ± 15
14,TAAAT,192 ± 18
15,ACGTC,47.1 ± 4.9
16,ATCAA,236 ± 13
17,TTCTG,320 ± 24
18,TTAGT,368 ± 28
19,CTTT,127 ± 17
20,CTTAA,181 ± 12
21,ATTAG,195 ± 19
22,TTTGC,271 ± 19
23,CCGGG,82.9 ± 7.7
24,GGGTG,69.1 ± 4.3

row,Sequence,TdT poly-dT extension signal
1,ATATC,192 ± 14
2,GTAAA,239 ± 15
3,CTAAA,224 ± 15
4,TCATT,134 ± 15
5,TTTTC,242 ± 27
6,TCCG,221 ± 19
7,AATA,106 ± 9.7
8,TCGAT,152 ± 12
9,GTGAA,142 ± 17
10,TTAG,308 ± 27
11,TAGGA,123 ± 9.3
12,TTCGT,330 ± 27
13,TTCGC,323 ± 18
14,TCGAA,187 ± 8.6
15,AACTT,58.3 ± 8.9
16,TTGAC,338 ± 26
17,TTATC,325 ± 29
18,TGAGC,147 ± 8.6
19,GTCCT,117 ± 9.6
20,GGATC,67.1 ± 5.8
21,TCCCG,199 ± 19
22,ACCG,78.2 ± 8
23,CTGAG,130 ± 11
24,CGACA,68.1 ± 4.9

row,Sequence,TdT poly-dT extension signal
1,GAGTG,61 ± 6.3
2,CTTCG,133 ± 16
3,CTACC,127 ± 19
4,CATGG,80 ± 9.5
5,TTTTG,293 ± 38
6,GTCCA,122 ± 10
7,CTAGC,134 ± 8.7
8,CTTCA,130 ± 11
9,AGTGT,44.6 ± 5.9
10,CTGGT,116 ± 6.9
11,GAACC,55.9 ± 8.8
12,CCTA,84.4 ± 13
13,ATCAC,188 ± 16
14,TTCTA,312 ± 31
15,TAGCC,105 ± 7.2
16,ATATA,192 ± 12
17,GATGC,82.1 ± 9.4
18,AGCGC,57.8 ± 6.1
19,TTATT,381 ± 16
20,ATTAT,152 ± 14
21,TTGGA,284 ± 17
22,CTTAT,106 ± 7.6
23,GTAT,140 ± 12
24,GCCTG,90.6 ± 8.8

row,Sequence,TdT poly-dT extension signal
1,GTAGG,181 ± 10
2,ATTGT,167 ± 9.2
3,TTGAT,314 ± 27
4,ACTGG,71.1 ± 8.8
5,ATCGT,189 ± 13
6,CAGTG,49.3 ± 7.1
7,TATAT,197 ± 14
8,GTTGT,139 ± 8.7
9,TTGAA,339 ± 42
10,ATCCC,147 ± 16
11,TTTGT,311 ± 21
12,GGTTA,50.7 ± 4.8
13,ATTGG,180 ± 13
14,TAAG,161 ± 15
15,GAGTT,40.6 ± 5.8
16,TAAAC,191 ± 19
17,TTAAT,491 ± 32
18,CTAAC,201 ± 14
19,ATCAT,172 ± 14
20,TGCC,126 ± 14
21,CTATC,168 ± 13
22,AGTA,44.2 ± 4.4
23,CTCTA,130 ± 12
24,CTCGA,135 ± 12

row,Sequence,TdT poly-dT extension signal
1,ATGAT,150 ± 9.9
2,TGTA,126 ± 10
3,AGCAA,61.2 ± 5.3
4,TTTAT,331 ± 24
5,ATAGC,182 ± 14
6,TTTAA,392 ± 18
7,ACAGT,65.8 ± 8.1
8,CGAGC,65 ± 6.4
9,TATCC,138 ± 13
10,CTGGG,141 ± 8.5
11,ACTTT,70.7 ± 5.3
12,GGCGC,77.7 ± 6.3
13,TTAAC,377 ± 27
14,TTACG,380 ± 28
15,GTCAC,153 ± 10
16,ATCCA,153 ± 10
17,TTCA,275 ± 22
18,CTCAT,130 ± 12
19,ATAAT,246 ± 19
20,GTAGA,191 ± 19
21,GTGGG,172 ± 9.4
22,GCACG,87 ± 5.5
23,TTTAG,345 ± 24
24,GTTAC,130 ± 11

row,Sequence,TdT poly-dT extension signal
1,TTTTA,302 ± 24
2,GCGGC,73.3 ± 6.8
3,CTCTT,122 ± 10
4,TTCCA,299 ± 18
5,CTAGT,157 ± 12
6,CTATG,161 ± 12
7,CTAA,170 ± 12
8,GTCGC,137 ± 12
9,CCAAG,120 ± 9.5
10,CTTTA,106 ± 9.8
11,CTCGG,158 ± 9.7
12,CTCCG,127 ± 11
13,ACCCG,76.1 ± 6.5
14,TGCAC,141 ± 11
15,TGCGC,154 ± 12
16,TCTCT,347 ± 200
17,ATATG,192 ± 15
18,TATC,171 ± 12
19,TTGT,258 ± 19
20,ATGCT,116 ± 7.5
